We go through 92 compounds from PubChem BioAssay AID1159606 (Sanford-Burnham Center for Chemical Genomics, 2016).

In all, about 360,000 compounds went through this assay and about 7,300 (2%) were called active. No stated cut-off is given here; in the data, active means inhibition above about 50%; inactive means the rest. Many of the other results were omitted from the sample, so actives are more common in it than they were.

A short description of the assay: blockers of TWEAK-induced Fn14 reporter activity – luciferase reporter cells, uHTS, primary screen (AID 1159606). The following applies: TWEAK-stimulated Fn14 reporter cells, luciferase luminescence, 8 h; at 10 µM; hits give high values. Background: Reporter assays use an easily measured gene product as a stand-in for the process of interest.
For `O=S1(=O)CC(N2CCN(Cc3ccccc3F)CC2)CN1Cc1cn(Cc2cccc(C(F)(F)F)c2)nn1` (configuration not stated), the inhibition (usually the relative decrease from the control value, in per cent) was 10.4% (inactive). Under `COC(=O)[C@@]1(Sc2ccc(C)cc2)CC(=O)N(c2cccc(SC)c2)[C@@H]1c1ccccc1` stands 69.9% (active).

As to `COC(=O)CNC(=O)c1ccc2c(c1)S(=O)(=O)c1ccccc1C2=O`, the inhibition is 65.4% (active).

For the compound `O=S1(=O)CC(N2CCSCC2)CN1Cc1cn(Cc2cccc(Cl)c2)nn1` (configuration not stated), the inhibition was 0.68% (inactive). Under `CCCC(NC(=O)c1ccco1)c1nc2ccccc2[nH]1` (configuration not stated) stands 19.6% (inactive). Consider `CC1(C(=O)NS(=O)(=O)c2cccc(F)c2)CCN1C(=O)c1cccc2ccccc12` (configuration not stated), for which the inhibition is -20.6% (inactive). Turning to `COc1ccc(/C=C2/SC(=O)N(CCCCCC(=O)Nc3ccccc3C(=O)O)C2=S)cc1`, the inhibition is 40.8% (inactive).

Consider `CC(=O)N1CCN(S(=O)(=O)c2c(F)cc(F)c(Cl)c2F)CC1`, for which the inhibition was -11.6% (inactive).

`CC(Sc1nncn1C)C(=O)NCCC1=CCCCC1` (configuration not stated): the inhibition is -1.74% (inactive). In the case of `O=S1(=O)CC(N2CCN(CCO)CC2)CN1Cc1cn(Cc2ccc(Cl)cc2)nn1` (configuration not stated) it was -0.1% (inactive); in that of `COc1cccc2c(O)cc(=O)n(C)c12`, 15.4% (inactive); in that of `CCCC1C(=O)N2C(N(C)C)=Nc3ccc(C)cc3N2C1=O` (configuration not stated), -18.1% (inactive). Under `CCOC(=O)c1cccc(NC(=O)CN(c2ccc(C)cc2)S(=O)(=O)c2c(C)noc2C)c1` stands 57.7% (active); under `CC(C)NC(=O)Nc1cccc2c1O[C@@H](CN(C)S(=O)(=O)c1ccc(F)cc1)[C@@H](C)CN([C@H](C)CO)C2=O`, 3.62% (inactive). For `COc1ccccc1-n1nnnc1S(=O)(=O)Cc1ccc(Cl)cc1`, the inhibition is 102% (active). On to `Cc1ccc(NC(=O)Nc2nnc(-c3ccncc3)s2)cc1`, for which the inhibition was 54.9% (active). For the compound `CC1CCc2sc3nc(N4CCN(CCO)CC4)n4ncnc4c3c2C1` (configuration not stated), the inhibition was -63.4% (inactive). Under `Cc1c(Br)c([N+](=O)[O-])nn1CC(=O)N1CCN(Cc2ccccc2)CC1` stands -4.42% (inactive); under `COc1ccc(-c2cn[nH]c2-c2ccc(OC)cc2)cc1`, 80.3% (active).

With `CC1=NN(c2cccc(Cl)c2)C(=O)C12CC(C)=C(C)CS2` (configuration not stated), the inhibition was -6.06% (inactive).

In the case of `CC(C)CN(C(=O)c1cccc(S(=O)(=O)N2CCCCC2)c1)C1CCS(=O)(=O)C1` (configuration not stated), the inhibition was -4.27% (inactive).

On to `Cc1nnc(NC(=O)CSc2nccn2-c2cccc(C)c2C)s1`, for which the inhibition is 12.7% (inactive). In the case of `FC(F)(F)c1ccccc1Cc1c(-c2ccccc2)nc2c3ccccc3ccn12` it was 8.37% (inactive); in that of `COc1ccc(CCc2nc(-c3cccs3)no2)cc1`, -31.5% (inactive). Under `CCCCNC(=O)Cn1nc(C)c(S(=O)(=O)N2CCOCC2)c1C` stands 10.8% (inactive). Under `CCOC1CCCCC1NS(=O)(=O)c1ccc(Cl)cc1` (configuration not stated) stands 23.1% (inactive). On to `O=C(COC(=O)c1ccc(O)cc1O)c1ccc2c(c1)OCCO2`, for which the inhibition is -18.5% (inactive). Under `CCOc1cc(/C=N/NC(=O)OC)ccc1OCCSc1ccc(Cl)cc1` stands 10.4% (inactive); under `Brc1ccc2ncnc(NCc3cccnc3)c2c1`, 62.2% (active); under `COCCN(C(=O)C(C)N1C(=O)c2ccccc2C1=O)c1c(N)n(CC(C)C)c(=O)[nH]c1=O` (configuration not stated), 2.19% (inactive). In the case of `OCCc1ccc(NCCc2ccco2)cc1` it was -21.3% (inactive). Consider `CC(C)(C)C(=O)c1c(N)[nH]c(C(=O)c2ccccc2)c1-c1ccc(F)cc1`, for which the inhibition is -3.63% (inactive). Under `Cc1ccc(C(=O)CN2C(=O)NC3(CCc4ccccc43)C2=O)c(C)c1` (configuration not stated) stands -25.2% (inactive); under `COc1ccc(C(O)c2nc(-c3ccc(OC)nc3)cs2)cc1` (configuration not stated), -2.94% (inactive); under `O=C(NCCC1=CCCCC1)c1ccc(-n2cncn2)cc1`, -8.52% (inactive).

Consider `O=S(=O)(c1ccccc1)N1CN(Cc2ccc(F)cc2)c2nc3ccccc3nc21`, for which the inhibition is 11% (inactive).

Consider `CCOc1ccc2nc(NC(=O)c3cc([N+](=O)[O-])ccc3N3CCOCC3)sc2c1`, for which the inhibition was 58.5% (active). Turning to `CCOC(=O)C1CCCN(C(=O)COc2ccc(N(C)S(=O)(=O)c3ccc(C)cc3)cc2)C1` (configuration not stated), the inhibition was 9.89% (inactive). Under `Cc1cccc(C)c1NC(=O)CNC(=O)c1ccc(N2CCOCC2)c([N+](=O)[O-])c1` stands 8.19% (inactive).

With `CCCNC(=O)c1cc2c(c(-c3cccc(-c4ccc(C#N)cc4)c3)n1)[C@@H](CCO)N(C(=O)CC)C2`, the inhibition was -20.1% (inactive). Under `CCCCNC(=O)OCCSCCS(=O)(=O)c1ccc(Cl)cc1` stands -5.78% (inactive).

In the case of `COc1cccc(CN(C)CC2CCCN(CCc3ccc(Cl)cc3)C2)c1OC` (configuration not stated), the inhibition was -2.09% (inactive). Under `O=c1cc(CO)oc(C(Nc2cccc(C(F)(F)F)c2)c2ccccn2)c1O` (configuration not stated) stands -5.67% (inactive); under `CSc1ncnc2c1ncn2CCCNCC1CCCCC1`, -1.18% (inactive); under `C#Cc1ccc([C@@H]2C=C(C(=O)O)O[C@H](OCCCCO)C2)cc1`, -4.22% (inactive). Under `COc1cccc2cc(C(N)=O)/c(=N\NC(=O)c3ccccc3)oc12` stands 91.4% (active); under `COc1cccc(NC(=O)CC(c2ccc(OC(C)C)cc2)c2ccccc2OC)c1` (configuration not stated), -21.3% (inactive).

Consider `S=c1[nH]nc(/C=C/c2ccccc2)o1`, for which the inhibition was 9.4% (inactive). In the case of `CC1Cc2[nH][nH]c(=O)c2C(C2CC2)O1` (configuration not stated) it was 4.07% (inactive); in that of `CC(=O)N1c2ccc(S(=O)(=O)N3CCC(C(=O)N4CCN(c5ccccc5)CC4)CC3)cc2CC1C` (configuration not stated), -8.65% (inactive). In the case of `CC(C)C[C@@H]1COc2cc(N3CCC[C@@H]3CO)ccc2S(=O)(=O)N1` it was 15.8% (inactive); in that of `CCCCCc1ccc(-c2ccc(C(=O)O)cc2)nc1`, 87.5% (active). Under `O=S1(=O)CC(N2CCN(Cc3ccccc3F)CC2)CN1Cc1cn(Cc2ccccc2)nn1` (configuration not stated) stands 5.09% (inactive); under `Cn1c(N)c(C(=O)COC(=O)c2ccccc2NCc2ccco2)c(=O)n(C)c1=O`, 22.6% (inactive); under `Cc1cc(C(=O)COC(=O)CNC(=O)c2ccc(F)cc2)c(C)n1Cc1ccco1`, 71.8% (active). In the case of `Cc1cc(C(=O)N2CCN(c3ccccn3)CC2)c(C)o1`, the inhibition was -12.8% (inactive).

Regarding `O=C(Nc1cc(S(=O)(=O)N2CCOCC2)ccc1N1CCOCC1)c1c(F)cccc1Cl`, the inhibition is -8.44% (inactive).

On to `COc1ccc(/C=N/NC(=O)C(C)N(c2ccc(OC)cc2)S(C)(=O)=O)cc1` (configuration not stated), for which the inhibition was 6.28% (inactive). Under `OCC1(Cc2ccccc2C(F)(F)F)CCN(Cc2ccncc2)CC1` stands 14.4% (inactive).

`Nn1c(SCC(=O)Nc2ccc3c(c2)CCC3)nnc1C1CC1`: the inhibition was 1.14% (inactive). In the case of `Cn1nnnc1SCC(=O)Nc1ccccc1C(=O)NC1CC1` it was -4.44% (inactive); in that of `Nc1nnnn1/N=C/c1cc([N+](=O)[O-])ccc1O`, -1.63% (inactive). As to `O=C(Nc1ccc(Cl)cn1)c1ccc2c(c1)OCCO2`, the inhibition is 66.8% (active).

Regarding `CCc1ccc(-c2nc(SCC(=O)NC3CCCC3)n[nH]2)cc1`, the inhibition is 66.6% (active). In the case of `N#Cc1ccccc1Sc1ccccc1C(=O)OCC(=O)NC1CCCCC1` it was 1.09% (inactive); in that of `N#CCSc1nc2c(c(=O)n1Cc1ccccc1)C1(CCCC1)Cc1ccccc1-2`, 13.4% (inactive). In the case of `O=C(CCC(=O)OCc1cccc(C(=O)Oc2ccccc2)c1)Nc1cccc2ccccc12` it was -15.2% (inactive). As to `CC(C)(O)C1=C[N+](=O)CC=C1`, the inhibition was 13.1% (inactive). Under `CCOC(=O)C(=Cc1ccccc1)C(=O)c1ccccc1` stands 98.4% (active); under `COc1ccc(CN2C(=O)C(CC(=O)NC3CCCCC3)CC(C(=O)N3CCOCC3)=C2C)cc1` (configuration not stated), -7.48% (inactive); under `Cc1nc2cc(NC(=O)Nc3cccc(F)c3)ccc2n1C`, 81.1% (active). On to `O=C(NCc1ccccc1Cl)c1csc([C@@H]2O[C@H](CO)[C@@H](O)[C@H]2O)n1`, for which the inhibition is -0.12% (inactive). Under `COc1ccc(-n2nnnc2-c2nc3ccccc3s2)cc1` stands 74% (active); under `O=C1C2C3C=CC(C3)C2C(=O)N1c1ccc(-c2nc3ccccc3c(=O)o2)cc1` (configuration not stated), -0.15% (inactive); under `O=C(CCNC(=O)Cn1ccc2ccccc2c1=O)NCCC1=CCCCC1`, -2.43% (inactive). In the case of `C[C@H](CO)N1C[C@H](C)[C@H](CN(C)C(=O)c2ccncc2)OCc2ccccc2-c2c(n(C)c3ccccc23)C1=O` it was 2.05% (inactive).

`Cc1nc(SC(C)C)[nH]c(=O)c1Cc1ccccc1`: the inhibition is 3.45% (inactive).

Turning to `CCN1CCN(C(=O)CCN2C(=O)c3ccccc3C2=O)CC1`, the inhibition is -7.32% (inactive). For the compound `O=C(Nc1c(Br)cc2c(c1Br)Cc1cc([N+](=O)[O-])ccc1-2)C(Cl)Cl`, the inhibition is -30.1% (inactive). Consider `Cc1ccc(Cn2cc(CN3CC(N4CCN(C)CC4)CS3(=O)=O)nn2)cc1` (configuration not stated), for which the inhibition was -2.98% (inactive). In the case of `COc1cccc(-c2cnc3c(NC(C)=O)cc(-c4cccc(NC(C)=O)c4)cn23)c1` it was -0.58% (inactive); in that of `O=C1N/C(=C/c2cccn2-c2ccccc2)C(=O)N1c1cccc(Cl)c1`, 62.3% (active).

On to `COc1ccc(S(=O)(=O)N2CN(CCc3ccc(OC)c(OC)c3)c3nc4ccccc4nc32)cc1`, for which the inhibition is 14% (inactive). Under `CCCCCc1c(-c2ccc(OC)c(OC)c2)ncn1CCc1ccccc1OC` stands 62.6% (active); under `CC(C)C(=O)N1CCC2(CC1)Oc1ccc(F)cc1C(=O)C21CC(c2ccccc2)=NO1` (configuration not stated), -32.9% (inactive); under `CN(/C(=N/S(=O)(=O)c1cccs1)c1ccccc1)c1ccc(O)cc1`, 7.69% (inactive). Under `CCOC(=O)N1CCC(NC(=O)c2ccc3nc(N4CCOCC4)sc3c2)CC1` stands 18.3% (inactive).

Regarding `O=C(CSc1nnc(-c2cnccn2)n1Cc1ccco1)c1ccc(Cl)c(Cl)c1`, the inhibition was -5.31% (inactive).

Turning to `COc1ccc2oc(N)nc2c1`, the inhibition was -11.6% (inactive). In the case of `COc1ccc(NC(=O)CCCC(=O)c2ccccc2)cc1` it was -22.6% (inactive).

`O=C(CC1SC(N2CCCC2)=NC1=O)Nc1ccc(C(=O)NCCc2ccc(F)cc2)cc1` (configuration not stated): the inhibition was -8.62% (inactive). Under `Clc1ccc2nc(-c3ccccc3)nc(C(Cl)Cl)c2c1` stands 54.4% (active).
